The structures appear in SMILES notation. Among all 48,000 compounds or so, about 13,000 (27%) showed an effect of 50% or more. The list shows a part of the results.

The test system of the test is Wolbachia pipientis. The experiment in a line: Anti-Wolbachia Cell-Based Screen. Set-up: scale not given: in the data most compounds retested in dose-response had high values. In kind it is functional. The note with it: 5 µM.
For `COCc1nc(CNc2cccc(-c3csc(C)n3)c2)cs1`, the “Percent Effect” value is given as -8.53%.

In the case of `O=C1C(Nc2ccc3nccnc3n2)CCN1c1ccccc1F` (stereo not given), the “Percent Effect” value was -13.15%.

As to `Cc1nnc(N2CCO[C@H]3[C@@H](OCc4ccccn4)CC[C@@H]32)s1.O=C(O)C(F)(F)F.O=C(O)C(F)(F)F`, the “Percent Effect” value is 0.4576%. Regarding `CC(C)CS(=O)(=O)N1CCC2(CN(c3cccc(F)c3)C(=O)CN2C)C1.O=C(O)C(F)(F)F` (stereo not given), the “Percent Effect” value came to 10.41%. The result for `O=C(NCC1(CO)CC1)c1ccccc1Br` reads -13.86%. The result for `Cl.Nc1nc(C(=O)NCC2CCC3(CCNCC3)CO2)cs1` (stereo not given) reads -0.4275%; that for `CCN1CCc2nc(N3CCOCC3)nc(NC(C)C)c2C1`, -4.113%; that for `Cc1ccc(CC(=O)NCC(Cc2ccc(F)cc2)C(N)=O)cn1` (stereo not given), 110.1%.

Consider `COc1ccc2[nH]cc(-c3ccnc(NC4CCCC4)n3)c2c1`, for which the “Percent Effect” value is 98.2%. For the molecule `CC(NC(N)=O)C(=O)NCc1cc(Br)ccc1F` (stereo not given), the “Percent Effect” value was 3.265%. For `CCc1nc(C(=O)N2CCOCC2CC(=O)c2ccccc2)c[nH]1` (stereo not given), the “Percent Effect” value is -17.76%.

For the molecule `Cc1cc(C)nc(NC2CC(=O)N(C)C2)n1` (stereo not given), the “Percent Effect” value was -15.96%. The figure for `COc1ccc2[nH]nc(CN3CCC(C(C)N(C)C)CC3)c2c1` (stereo not given) is 2.332%; for `CC(C)N(C)C(=O)C1CSCN1S(=O)(=O)c1cccs1` (stereo not given) it is 24.99%; for `CC(=O)Nc1ncc(-c2ccc(C)cc2)[nH]1` it is -15.96%. The figure for `Cc1nc(-c2ccc(CNS(=O)(=O)N(C)C)cc2)ccc1C(N)=O` is 115%; for `Cc1ncc(-c2ccccn2)c(CCNC(=O)CCC2CCCO2)n1` (stereo not given) it is 93.7%; for `Cc1cnn(CC2CCCN2C(=O)c2cc3ccccc3[nH]c2=O)c1` (stereo not given) it is -0.3129%. The result for `CC(C)CN(Cc1ccccn1)Cc1ccccc1C(=O)O` reads -7.566%.

In the case of `CCC1C=CCN1C(=O)c1cc(COc2ccccc2OC)[nH]n1` (stereo not given), the “Percent Effect” value was found to be 105.4%. Take `CSCCCN1C(=O)CC[C@H]2CN(Cc3ncc[nH]3)CC[C@H]21`: the “Percent Effect” value is given as -3.327%.

Take `O=C(O)C(F)(F)F.O=C(c1ccccc1F)N1C[C@H]2CCC[C@@]2(COCc2ccncc2)C1`: the “Percent Effect” value is given as -1.474%. Consider `CC(C)CN1CCC2(C=C(C(=O)N(C)C)c3ccccc32)CC1.O=C(O)C(F)(F)F`, for which the “Percent Effect” value came to 90.84%. As to `Cc1noc(C)c1CNc1c(N2CCCC2)cccc1N1CCCC1`, the “Percent Effect” value is on record as 3.451%. The figure for `CC(C)NC(=O)NCc1nnc2n1C(C(=O)N(C)C)CC2` (stereo not given) is 107%; for `Cc1cc2[nH]c(CN3CCOC(C(F)(F)F)C3)cc(=O)n2n1` (stereo not given) it is -6.733%; for `CCSc1ncc(Cl)c(C(=O)NC(CCSC)C(=O)O)n1` (stereo not given) it is 88.5%. The figure for `O=C(c1ccno1)N1C[C@@H](F)[C@@H](OCc2nc3ccccc3o2)C1` is 6.473%; for `Cc1nc(S(=O)(=O)CCn2cccn2)n(C2CCCCC2)c1C` it is -17.58%.

Consider `CN(Cc1nnc2n1CCC2)C(=O)c1ccc(=O)n(C)n1`, for which the “Percent Effect” value is recorded as -6.286%. The result for `CCn1cc(CN2CCCN(C(=O)c3ccccc3OC)CC2)cn1` reads 106.4%.

Regarding `COc1cccc(OCC(=O)Nc2cc(C)cnc2OC)c1`, the “Percent Effect” value is recorded as -3.039%.

As to `CN1C(=O)[C@H]2CC[C@@H]1CN(C(=O)c1csc(Cc3ccccc3)n1)C2`, the “Percent Effect” value is listed as -11.33%.

Regarding `Cc1cc(C)n(CCNC(=O)c2ncc[nH]2)c(=O)n1`, the “Percent Effect” value is reported as -0.5408%.

`Cc1ccc(-n2ccnc2)c(C(=O)NCCOCC(F)(F)F)c1`: the “Percent Effect” value was 1.401%. The result for `CCCc1cc(C(=O)N2C[C@@H](C)[C@](O)(C3CCC3)C2)[nH]n1` reads -1.382%; that for `CCc1[nH]c2c(CNC(=O)C3CCN(C)C3)cc(C)cc2c1C` (stereo not given), -4.959%; that for `CS(=O)(=O)CC(=O)N(CCN1CCOCC1)Cc1ccco1`, -25.1%. The result for `CCOCC1CN(C(=O)CS(C)(=O)=O)Cc2cnn(C)c21.O=C(O)C(F)(F)F` (stereo not given) reads 16.84%; that for `CCCn1ccnc1CN1C[C@@H](NC(C)=O)[C@H](c2ccc(C)cc2)C1`, -5.902%; that for `COc1cccc(CN2CCC(O)(c3ccc(C)cn3)CC2)c1OC`, -1.243%. Turning to `COc1ccccc1N1CCC(CNS(=O)(=O)c2cccc(C#N)c2)C1` (stereo not given), the “Percent Effect” value turned out to be 87.58%. With `O=C(c1nnn(-c2ccccc2F)c1-c1ccccn1)N1CCSCC1`, the “Percent Effect” value turned out to be 6.252%. The figure for `c1ccc(C2CCCN(c3cncc(-n4cccn4)n3)CC2)cc1` (stereo not given) is 13.07%; for `CNc1cc(C2CN(Cc3cccnc3NC)CCO2)nc(C)n1` (stereo not given) it is 96.43%; for `Cn1cc(CN2CCC(F)(F)C3(CCN(c4ncccn4)C3)C2)cn1.O=C(O)C(F)(F)F.O=C(O)C(F)(F)F` (stereo not given) it is 111.9%. For the molecule `CCN(CC)CC1CN(CCc2ccccc2)Cc2nccn2C1.O=C(O)C(F)(F)F.O=C(O)C(F)(F)F` (stereo not given), the “Percent Effect” value is 77.99%. Regarding `CCN(CC)C(=O)Cn1c(-c2ccc(Cl)cc2)nc(C)c(CCO)c1=O`, the “Percent Effect” value was determined as 119.6%. Turning to `CN(C)C(=O)c1cn[nH]c1C1(C)CCN(c2ncccn2)CC1`, the “Percent Effect” value came to 98.94%. The figure for `CN(C)C(=O)c1cccc(CCNS(C)(=O)=O)c1` is -0.05313%; for `CC(CNC(=O)c1ccc(Cl)cc1I)N1CCCC1` (stereo not given) it is -14.44%.

`COc1ccc(OC)c(CN(C(=O)c2ccc(C)[nH]c2=O)C2CC2)c1`: the “Percent Effect” value was -3.072%. Take `O=C(CC1CCN(c2ncnc3ccccc23)CC1)N1CCCC1`: the “Percent Effect” value is -18.62%.

Consider `COCC1Cn2nnc(-c3cnn(C)c3)c2CN1Cc1ccco1.O=C(O)C(F)(F)F` (stereo not given), for which the “Percent Effect” value is -7.435%. Take `CCc1noc(CS(=O)(=O)Cc2nc(Cc3ccccc3)no2)n1`: the “Percent Effect” value is recorded as 6.103%.

With `CCc1nc(C)c(C(=O)N2CCCN(Cc3cnn(C)c3)CC2)s1`, the “Percent Effect” value is -6.859%.

Take `Cc1n[nH]c(=O)c2c(NC(=O)CN3CCOC(C)C3)oc(C)c12` (stereo not given): the “Percent Effect” value came out at 0.9329%. Consider `COCCN(Cc1ccccc1)Cc1csc(-c2ncccn2)n1`, for which the “Percent Effect” value is reported as 9.824%. Take `COc1ccc(Oc2ncccc2NC(=O)N2CCOCC2)cc1`: the “Percent Effect” value is 2.048%.

Consider `CN(C)c1nc(CNC(=O)Nc2cccc([S+](C)[O-])c2)cs1` (stereo not given), for which the “Percent Effect” value is 95.39%. The result for `CN1CCCC2(CCN(c3cc(C(F)(F)F)nc(N(C)C)n3)C2)C1=O` (stereo not given) reads 7.307%; that for `CSC(C)CC(=O)N1CCC(n2ccnn2)CC1` (stereo not given), 6.562%; that for `COCCCC(=O)NC1(c2cccc(Br)c2)CC1`, -6.052%.

In the case of `CN(C)CCN1CCOCC2(CCCN(C(=O)c3ccccn3)C2)C1.O=C(O)C(F)(F)F.O=C(O)C(F)(F)F` (stereo not given), the “Percent Effect” value is -9.412%. The result for `CCC(C)N(Cc1cccnc1)Cc1ccccc1Cn1cccn1` (stereo not given) reads 1.099%; that for `CSc1nc2cc(C)n(CC(N)=O)c2c(=O)n1CC(C)C`, 0.2317%; that for `CC(C)[C@@H](C)NC(=O)N1CCn2nc(C(=O)NCCN(C)C)cc2C1`, -12.94%.

For the molecule `CCn1c(Nc2ccccc2OC)nc2c(C)nn(C)c2c1=O`, the “Percent Effect” value is 5.481%. The result for `Cc1cccc(-n2cc(CN3CCN(C)[C@@H]4CS(=O)(=O)C[C@@H]43)cn2)c1` reads -4.421%; that for `CCC(=O)N1CCN(C(=O)c2ccc(OC)o2)[C@H]2CS(=O)(=O)C[C@H]21`, 0.8171%. The figure for `COCCN1CCN(Cc2noc(C3CC3)n2)CC1C` (stereo not given) is -13.95%; for `COCC(=O)N1C[C@@H](O)[C@H](N2CCN(c3ccccc3)CC2)C1` it is 143.5%; for `CN(c1ncc(S(N)(=O)=O)s1)C1CCc2ccccc21` (stereo not given) it is 0.8223%. The result for `Cc1ccc(CN2Cc3ccnn3CC(COCc3cccnc3)C2)o1` (stereo not given) reads -8.625%; that for `COCCn1c2c(ccc1=O)CCN(C(=O)C1CC=CC1)CC2`, 102.1%. Take `O=C(NCC1CCCOC1)c1ccc(-c2cccs2)[nH]c1=O` (stereo not given): the “Percent Effect” value was 1.044%. The result for `COc1ccc(-c2n[nH]c(C)c2CC(=O)NCCN2CCOCC2)cc1` reads 95.82%. In the case of `CC(C)(CNC(=O)C1CCCN1S(C)(=O)=O)N1CCOCC1` (stereo not given), the “Percent Effect” value is 0.9982%. On to `CCCn1nc(C)c(CN(CCN(C)C)Cc2ccccn2)c1C`, for which the “Percent Effect” value worked out at 95.65%. The result for `O=C(Cc1ccsc1)N1Cc2nc(CN3CCCCC3)oc2C1.O=C(O)C(F)(F)F` reads 93.12%; that for `COCC1Cn2nnc(-c3cnn(C)c3)c2CN1Cc1ccc(C)o1` (stereo not given), 87.7%. The result for `CNC(=O)Cc1noc(-c2cc3c(s2)CCC(C)C3)n1` (stereo not given) reads -12.44%; that for `COCc1cccc(C(=O)N2CCN(C3=NCC(C)(C)S3)CC2)c1`, 0.6755%; that for `CCN(Cc1csc(CS(C)(=O)=O)n1)c1cccc(F)c1`, 0.8671%. As for `Cc1n[nH]c(C)c1CNc1ccc(-c2nc(C3CC3)no2)cn1`, the “Percent Effect” value is recorded as 9.439%. As to `CCn1ccnc1CN1CCN(c2nc(C)cc(OC)n2)CC1`, the “Percent Effect” value was -15.82%. With `Cc1nn(C)c(C)c1-c1nccnc1CC1CCNCC1`, the “Percent Effect” value amounted to 110.6%. The result for `CC(C)CN1CCC(NC(=O)c2ccc(F)cc2I)CC1` reads 2.48%; that for `NC(=O)CN1CCC(C(=O)NCCc2nc(-c3ccccc3)cs2)CC1`, 3.799%. On to `CCNc1cc2c(nn1)CCN(C(=O)Cc1c(C)noc1C)C2`, for which the “Percent Effect” value was -1.817%.

Take `Cc1noc([C@@H]2C[C@@H]3CCN(c4nnc(C)s4)C[C@H]3O2)n1.O=C(O)C(F)(F)F`: the “Percent Effect” value amounted to 122.4%. Consider `CCOC(C)c1nc(CN2CCN(CC(F)F)CC2)cs1` (stereo not given), for which the “Percent Effect” value is reported as -28.37%. The result for `CC(C)(C)NC(=O)NC(=O)CNC(C)(C)c1ccc2c(c1)OCCO2` reads 3.102%; that for `NC(=O)C1(CCCc2ccccn2)CCCN(Cc2ncc[nH]2)C1` (stereo not given), 141.6%; that for `CN(CCO)Cc1nnc(C2CCN(C(=O)CN3CCCC3)CC2)n1C`, -20.27%. The figure for `Cc1nn(C(C)(C)C)c(=O)n1CC(=O)NC(C)(C)C` is -3.979%. Consider `C[C@@H]1C[C@@H]2CCN(C(=O)c3cnccn3)C[C@H]2O1`, for which the “Percent Effect” value was -10.48%.

As for `O=C(c1cnc(NCc2cccnc2)c(Cl)c1)N1CCCCC1`, the “Percent Effect” value is 2.275%. As for `COc1cc(NC(=O)N(C)C(C2CC2)C2CC2)ncn1`, the “Percent Effect” value was -1.888%. The figure for `O=C(CN1CCCc2c(F)cc(Br)cc21)N1CCN(C(=O)C2CC2)CC1` is 3.977%.

Values taken from ChEMBL document CHEMBL3988442, “University of Dundee, Small-Polar-MMV Screening Library” (2021).
